Calls of active or inactive are those of the source.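 How the source made its calls, unless noted: active means inhibition above 20% together with a positive visual image hit; inconclusive means visual image hit but inhibition not above 20%; inactive means no visual image hit.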
Tests used:
[1] = inhibitors of TNFa-induced NFkB p65 translocation, primary screen, imaging, HUVEC, MLSMR starter and 10KST1 sets (AID 438); conditions: HUVEC TNFa-induced p65 nuclear translocation; cell count: measured here: nuclei count (cytotoxicity indicator), at 2.08 µM; inhibition: at 2 µM, stronger effect = higher value, 0% TNFa-plus-vehicle, 100% no-TNFa wells;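 further: compound added about 3h40 before a 20 min TNFalpha stimulation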;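 on inhibition: signal is the nuclear over cytoplasmic p65 intensity ratio per well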
[2] = inhibitors of mutant huntingtin aggregation, primary screen, imaging, exon1htt(103Q)mCFP cells, high-content imaging (AID 483;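 active means visual image review flags a hit and inhibition of aggregation exceeds 20%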;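 further: compound exposure lasted 3 days before fixation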;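 on nuclei count: percent of the per-plate median nuclei count of sample wells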); conditions: exon1htt(103Q)mCFP cell line, aggregate imaging, at 2 µM; inhibition of aggregation: stronger effect = higher value; nuclei count: measured here: cell count, toxicity
[3] = inhibitors of E-selectin induction by TNFa, primary screen, imaging, HUVEC, immunofluorescence, MLSMR starter and 10KST1 sets (AID 487;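 active means visually confirmed hit in the image check and inhibition above 20%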;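 on inhibition: signal is fraction of cell area covered by stained E-selectin grains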;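 on nuclei count: 100% = median nuclei count of all wells on the same plate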); conditions: HUVEC TNFalpha-induced E-selectin immunofluorescence imaging, at 2 µM; inhibition: stronger effect = higher value; nuclei count: measured here: cell number, toxicity
[4] = biological target: Voltage-gated potassium channel subunit beta-2 (Rattus norvegicus) (UniProt P62483); assay: KvBeta enzyme negative modulators, primary screen, biochemical, NADPH fluorescence (AID 622;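 active means fluorescence slope higher than the sample average by over 3 SD, cut at about -0.22 in these data, passing the limit was not always enough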;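 further: slope of raw intensity against log time taken from 70 to 1610 s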); conditions: recombinant KvBeta, 4-cyanobenzaldehyde reduction, at 10 µM, stronger effect = higher value
Chain of Voltage-gated potassium channel subunit beta-2 (Rattus norvegicus) (P62483 whole entry, looked up): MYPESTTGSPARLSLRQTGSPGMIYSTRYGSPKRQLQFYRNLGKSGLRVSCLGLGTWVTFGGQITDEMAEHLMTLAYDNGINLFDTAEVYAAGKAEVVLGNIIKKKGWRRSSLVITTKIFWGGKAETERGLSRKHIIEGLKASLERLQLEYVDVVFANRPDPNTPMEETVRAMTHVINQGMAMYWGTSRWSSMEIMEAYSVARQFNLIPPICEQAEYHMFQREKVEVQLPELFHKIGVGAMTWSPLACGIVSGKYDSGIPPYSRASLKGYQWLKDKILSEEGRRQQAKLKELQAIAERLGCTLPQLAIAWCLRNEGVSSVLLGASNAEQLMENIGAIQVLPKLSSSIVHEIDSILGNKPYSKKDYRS

[5] = biological target: Voltage-gated potassium channel subunit beta-2 (Rattus norvegicus) (UniProt P62483); assay: KvBeta positive modulators, primary screen, biochemical, NADPH fluorescence (AID 623;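 active means NADPH fluorescence slope more negative than the mean of all samples by about 3 SD, 99.7% confidence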;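 further: fluorescence intensity change per second fitted from 20 to 320 s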); conditions: Recombinant KvBeta, NADPH fluorescence decrease slope, 10 min; at 10 µM; stronger effect = lower value
[6] = biological target: Alpha-2C adrenergic receptor (Homo sapiens) (UniProt P18825); assay: modulators of alpha2C/GIRK thallium flux, primary screen, cell-based, HEK293 alpha2C/GIRK1/2 (AID 624;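 active means fluorescence slope after compound addition differing from the mean of all screened samples at 99.7% confidence, in either direction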;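 further: slope of fluorescence ratio to pre-addition baseline per second over 15 to 24 s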); conditions: thallium flux BTC fluorescence, at 10 µM, actives lie on both sides
Chain of Alpha-2C adrenergic receptor (Homo sapiens) (P18825 whole entry, looked up): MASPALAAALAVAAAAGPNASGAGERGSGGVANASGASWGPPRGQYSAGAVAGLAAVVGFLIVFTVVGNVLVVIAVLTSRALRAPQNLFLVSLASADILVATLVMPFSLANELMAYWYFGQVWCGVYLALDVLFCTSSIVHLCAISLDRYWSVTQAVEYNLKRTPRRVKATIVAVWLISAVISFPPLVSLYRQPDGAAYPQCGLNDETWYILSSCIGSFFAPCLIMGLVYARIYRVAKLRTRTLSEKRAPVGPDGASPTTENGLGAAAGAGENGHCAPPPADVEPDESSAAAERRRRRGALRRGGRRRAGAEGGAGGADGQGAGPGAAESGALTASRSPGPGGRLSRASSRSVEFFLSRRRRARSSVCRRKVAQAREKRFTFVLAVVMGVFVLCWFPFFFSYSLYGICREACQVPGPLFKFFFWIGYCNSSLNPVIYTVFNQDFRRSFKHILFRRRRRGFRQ

[7] = inhibitors of Sendai virus-induced IRF3 signaling, primary screen, TLR/RLR signaling modifier project, cell-based, Sendai virus stimulus, luciferase, 10K MLSCN set (AID 602276;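 active means inhibition at or above 50% at 10 µM; inactive means inhibition below 50%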;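 further: firefly luciferase from ISG56 promoter only with Renilla not read in this screen; 0% = Sendai virus plus DMSO and 100% = medium plus DMSO without virus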); conditions: HEK293 RL24 IRF3 luciferase reporter, at 10 µM, stronger effect = higher value
[8] = inhibitors of poly I:C-induced TLR3 signaling, primary screen, cell-based, poly I:C stimulus, luciferase, 10K MLSCN set (AID 602277;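 active means inhibition of the reporter signal at or above 50%; inactive means inhibition below 50%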); conditions: HEK293-TLR3 RL24 IRF3 luciferase reporter, at 10 µM, stronger effect = higher value

SMILES | cell count [1] | inhibition [1] | inhibition of aggregation [2] | nuclei count [2] [%] | inhibition [3] | nuclei count [3] [%] | fluorescence slope [4] | NADPH fluorescence slope [5] | slope [6] | inhibition [7] | inhibition [8]
COc1ccccc1N1CC(C(=O)Nc2cccc(C(=O)O)c2)CC1=O (configuration not stated) | 495 | -16.1% (inactive) | 10.1% (inactive) | 76.3 | -32.1% (inactive) | 127 | -0.547 (inactive) | 2.1e-05 (inactive) | 0.00458 (inactive) | -5.85% (inactive) | -4.45% (inactive)
COc1ccc(-n2c(Cc3cccn3C)nnc2SCC(=O)Nc2cccc(C)c2C)cc1 | 816 | 4.6% (inactive) | 4.2% (inactive) | 105 | -26.4% (inactive) | 110 | -0.596 (inactive) | -4.5e-06 (inactive) | 0.00595 (inactive) | 0.797% (inactive) | 27.3% (inactive)
Cc1cccc(-n2ncc3c(NCCCO)ncnc32)c1 | 840 | 2.3% (inactive) | -32% (inactive) | 101 | -2.8% (inactive) | 107 | -0.582 (inactive) | -1.5e-05 (inactive) | 0.00564 (inactive) | -58.8% (inactive) | -193% (inactive)
O=C1NC(c2cccnc2)C(C(=O)c2cccs2)C(O)(C(F)(F)F)N1 (configuration not stated) | 506 | -0.3% (inactive) | 5% (inactive) | 104 | 40.4% (inactive) | 119 | -0.363 (inactive) | -3.5e-05 (inactive) | 0.00436 (inactive) | -6.6% (inactive) | -5.31% (inactive)
FC(F)Oc1ccc(-c2csc(Cc3nnc4n3CCCCC4)n2)cc1 | 578 | -3.5% (inactive) | -9% (inactive) | 113 | 84.7% (active) | 83.2 | -0.535 (inactive) | 7.5e-06 (inactive) | 0.00442 (inactive) | -0.365% (inactive) | -11.8% (inactive)
OC(CN1CCN(c2ccccc2)CC1)c1ccc2c(c1)CCN2 (configuration not stated) | 604 | -1.6% (inactive) | 9.3% (inactive) | 82.3 | -60.6% (inactive) | 108 | -0.571 (inactive) | -2.8e-05 (inactive) | 0.00657 (inactive) | 6.89% (inactive) | 32.4% (inactive)
Cc1ccc(S(=O)(=O)NC(=O)c2cc(C)n(CCCn3ccnc3)c2C)cc1 | 218 | -2.9% (inactive) | 9.2% (inactive) | 92.3 | -86.6% (inactive) | 108 | -0.596 (inactive) | -2.4e-05 (inactive) | 0.00417 (inactive) | 11.6% (inactive) | 13.5% (inactive)
